In PubChem BioAssay (Tox21):
Several values for one entry are separate records, joined by “and”; a condition that tells them apart may be missing. Identical values can stand only once. Inconclusive results are not listed. More than one record can exist for a structure, and the calls need not agree. Activity calls are given as the source filed them. Unless noted, calls follow the shape of the dose curve; as a rule, active = well fitted curve in the direction sought with a large enough effect in the repeat runs; inconclusive = weak or mixed curves; inactive = no such curve, though single readings can be large; an effect the other way counts as inactive or inconclusive.

What was measured:
[1] = qHTS assay to identify small molecule agonists of H2AX (AID 1224845; active = well fitted activation curve with a large enough effect in the signal ratio in the repeat runs, not every such curve was filed as active; the % refers to the signal ratio; also: potency is read from the fitted curve at half-maximal effect)
In short: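 Wild-type CHO-K1 cells plated overnight, then exposed 3 hr at 37C to compounds at 15 concentrations (0.76% DMSO). Lysed, then HTRF anti-pH2AX(S139)-cryptate/anti-H2AX-d2 detection after 24 hr at room temperature; emissions 665 and 620 nm.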

[2] = qHTS assay to identify small molecule agonists of H2AX - cell viability counter screen (AID 1224847; calls by dose curve; also: nearly all actives have a fitted effect of over 30% in size; also: potency is read from the fitted curve at half-maximal effect; as to activity change, negative = cytotoxicity: top concentration of the series differs between compounds)
In short: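 Viability of CHO-K1 (wild type) cells after 3 hr compound exposure was measured by CellTiter-Glo luminescence.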

[3] = qHTS assay to identify small molecule antagonists of the estrogen related receptor (ERR) signaling pathway from Tox21 library (AID 1224848); also: nearly all actives have a fitted effect of over 50% in size; also: potency is read from the fitted curve at half-maximal effect
In short: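 Cells: ERR line, 2,000/well; 6 h preincubation 37 C/5% CO2. Cpd in DMSO via pin tool; 18 h, 37 C. ONE-Glo, 30 min RT, luminescence.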

[4] = qHTS assay to identify small molecule agonists of the estrogen related receptor (ERR) signaling pathway from Tox21 library (AID 1224849; calls by dose curve; also: nearly all actives have a fitted effect of over 15% in size); settings: ERR reporter cell line, ONE-Glo luciferase, 18 h; at 92.4 µM (top of the series) unless noted
In short: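 ERR reporter cells (NTP line) pre-incubated 6 hours at 37 C, then exposed to compounds for 18 hours at 37 C. ONE-Glo luciferase luminescence was read after 30 minutes at room temperature.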

[5] = qHTS RealTime-Glo MT Cell Viability Assay in HepG2 cells - 24 hour (AID 1224867); also: nearly all actives have a fitted effect of over 50% in size; also: potency is read from the fitted curve at half-maximal effect
In short: (§1)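 HepG2 cells (600/well) were dispensed with RealTime-Glo reagents, incubated 5 h at 37 °C, then treated with compounds in DMSO for up to 40 h. Nonlytic NanoLuc luminescence reflecting viable cells was read at each stated time point.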

[6] = qHTS RealTime-Glo MT Cell Viability Assay in HEK293 cells - 32 hour (AID 1224868); also: nearly all actives have a fitted effect of over 50% in size; also: potency is read from the fitted curve at half-maximal effect
In short: (§2)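 HEK293 cells seeded with NanoLuc/prosubstrate reagent, rested 5 h at 37 C, then dosed and kept at 37 C up to 40 h. Nonlytic real-time luminescence from viable cells read at 0, 8, 16, 24, 32 and 40 h.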

[7] = A CellTox Green Cytotoxicity Assay to monitor cytotoxicity in HEK293 cells - 0 hour (AID 1224869); also: nearly all actives have a fitted effect of over 50% in size; also: potency is read from the fitted curve at half-maximal effect
In short: (§3)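 HEK293 cells, 600/well, were preincubated 5 hours and then exposed to compounds at 37 C for up to 40 hours. A cell-impermeant cyanine dye staining dead-cell DNA was read by fluorescence at 0, 8, 16, 24, 32 and 40 h time points.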

[8] = A CellTox Green Cytotoxicity Assay to monitor cytotoxicity in HEK293 cells - 40 hour (AID 1224871); also: nearly all actives have a fitted effect of over 45% in size; also: potency is read from the fitted curve at half-maximal effect
In short: as §3

[9] = qHTS RealTime-Glo MT Cell Viability Assay in HEK293 cells - 16 hour (AID 1224872); also: nearly all actives have a fitted effect of over 50% in size; also: potency is read from the fitted curve at half-maximal effect; as to activity change, negative = cytotoxicity: top concentration of the series differs between compounds
In short: as §2

[10] = qHTS RealTime-Glo MT Cell Viability Assay in HepG2 cells - 8 hour (AID 1224873); also: nearly all actives have a fitted effect of over 55% in size; also: potency is read from the fitted curve at half-maximal effect
In short: (§4)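 HepG2 cells mixed with RealTime-Glo MT reagents (NanoLuc plus cell-permeant prosubstrate) were seeded at 600 cells/well, incubated 5 h at 37 C/5% CO2, then pinned with compounds in DMSO; nonlytic luminescence tracked viability during 40 h treatment.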

[11] = qHTS RealTime-Glo MT Cell Viability Assay in HEK293 cells - 40 hour (AID 1224874); settings: RealTime-Glo luminescence; max response: stronger effect = lower value; also: nearly all actives have a fitted effect of over 50% in size; also: potency is read from the fitted curve at half-maximal effect
In short: (§5)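 600 cells/well were plated with the nonlytic NanoLuc/prosubstrate reagent, pre-incubated 5 h, then given 23 nL of compound in DMSO. Incubation at 37 C for 40 h, with luminescence from viable-cell-reduced substrate read repeatedly from 0 h.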

[12] = A CellTox Green Cytotoxicity Assay to monitor cytotoxicity in HEK293 cells - 24 hour (AID 1224875); also: nearly all actives have a fitted effect of over 45% in size; also: potency is read from the fitted curve at half-maximal effect
In short: as §3

[13] = qHTS RealTime-Glo MT Cell Viability Assay in HepG2 cells - 32 hour (AID 1224877); also: nearly all actives have a fitted effect of over 55% in size; also: potency is read from the fitted curve at half-maximal effect
In short: as §1

[14] = A CellTox Green Cytotoxicity Assay to monitor cytotoxicity in HepG2 cells - 24 hour (AID 1224878); also: nearly all actives have a fitted effect of over 45% in size; also: potency is read from the fitted curve at half-maximal effect
In short: (§6)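 HepG2 cells, 600/well, preincubated 5 h with CellTox Green dye, then exposed to Tox21 compounds in DMSO at 37 C for up to 40 h. Dead-cell DNA fluorescence read at the indicated time point.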

[15] = A CellTox Green Cytotoxicity Assay to monitor cytotoxicity in HepG2 cells - 40 hour (AID 1224879); also: nearly all actives have a fitted effect of over 40% in size; also: potency is read from the fitted curve at half-maximal effect
In short: as §6

[16] = qHTS RealTime-Glo MT Cell Viability Assay in HEK293 cells - 0 hour (AID 1224880); also: top concentration of the series differs between compounds; nearly all actives have a fitted effect of over 45% in size
In short: as §5

[17] = qHTS RealTime-Glo MT Cell Viability Assay in HepG2 cells - 40 hour (AID 1224870); also: nearly all actives have a fitted effect of over 50% in size; also: potency is read from the fitted curve at half-maximal effect
In short: as §4

[18] = qHTS assay to identify small molecule agonists of the hypoxia (HIF-1) signaling pathway - cell viability counter screen (AID 1224844; calls by dose curve; also: nearly all actives have a fitted effect of over 50% in size; also: potency is read from the fitted curve at half-maximal effect)
In short: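 HRE-bla ME-180 cells, 2,000/well in 0.5% dialyzed FBS medium, treated 17 h at 37C with compounds. Viability read in the same wells as the bla reporter, by CellTiter-Glo luminescence after 30 min at room temperature.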

[19] = qHTS assay to identify small molecule agonists of the hypoxia (HIF-1) signaling pathway (AID 1224846; active = well fitted activation curve with a large enough effect in the signal ratio in the repeat runs, not every such curve was filed as active; the % refers to the signal ratio)
In short: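 HRE-bla ME-180 beta-lactamase reporter cells in medium with 0.5% dialyzed FBS, pre-incubated 5 h then exposed to compounds 17 h at 37C, 5% CO2; reporter induction read with CCF4-AM FRET substrate.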

[20] = A CellTox Green Cytotoxicity Assay to monitor cytotoxicity in HepG2 cells - 16 hour (AID 1224876); also: nearly all actives have a fitted effect of over 45% in size; also: potency is read from the fitted curve at half-maximal effect
In short: as §6
% is scaled to controls: 0 for no effect and ±100 for the full control effect.

ClC1=C(Cl)[C@]2(Cl)[C@@H]3[C@@H]4C[C@@H]([C@H]5O[C@@H]45)[C@@H]3[C@@]1(Cl)C2(Cl)Cl
inactive: activity change, positive = activation [4] -52.1% | Potency [16]
active: Potency [1] 17.9 µM | Potency [2] 50.5 µM | Potency [3] 43.3 µM | Potency [5] 43.6 µM | Potency [6] 21.9 µM | Potency [7] 43.6 µM | Potency [8] 51.9 µM | Potency [9] 21.9 µM | Potency [10] 43.6 µM | Potency [11] 44.9 µM | Potency [12] 49 µM | Potency [13] 49 µM | Potency [14] 49 µM | Potency [15] 49 µM

O=C(CCl)C(Cl)Cl
inactive: Potency [2] | activity change, positive = activation [4] -73% | Potency [7] | Potency [10] | Potency [16]
active: Potency [1] 40.5 µM | Potency [3] 43.7 µM | Potency [6] 17.5 µM | Potency [8] 24.8 µM | Potency [9] 17.5 µM | Potency [11] 17.5 µM | Potency [15] 49.4 µM

CCc1nn(C)c(C(=O)NCc2ccc(C(C)(C)C)cc2)c1Cl
active: Potency [2] 56.6 µM | Potency [3] 0.0486 µM | Potency [6] 0.0347 µM | Potency [9] 0.0871 µM | Potency [11] 0.0977 µM
inactive: Potency [1] | activity change, positive = activation [4] -58.3% | Potency [5] | Potency [7] | Potency [17] | Potency [10] | Potency [12] | Potency [13] | Potency [14] | Potency [15] | Potency [16]

O=c1[nH]c2ccccc2n1CCCN1CCC(n2c(=O)[nH]c3cc(Cl)ccc32)CC1
inactive: Potency [18] | Potency [5] | Potency [7] | Potency [17] | Potency [8] | Potency [10] | Potency [12] | Potency [13]
active: Potency [6] 10.7 µM | Potency [9] 9.52 µM | Potency [11] 10.7 µM | Potency [14] 21.3 µM | Potency [15] 23.9 µM

CCOc1cc(C(C)(C)C)ccc1C1COC(c2c(F)cccc2F)=N1 (stereo not given)
active: Potency [3] 37.1 µM
inactive: Potency [1] | outcome [19] | activity change, positive = activation [4] -39.5% [at 42.5 µM] | Potency [5] | Potency [7] | Potency [8] | Potency [10] | Potency [12] | Potency [20] | Potency [13] | Potency [14] | Potency [15] | Potency [16]

Clc1ccc(CCC(Cn2ccnc2)Sc2c(Cl)cccc2Cl)cc1 (stereo not given)
inactive: activity change, positive = activation [4] -61.6% [at 42.5 µM] | Potency [7] | Potency [17] | Potency [8] | Potency [12] | Potency [16]
active: Potency [18] 23.9 µM | Potency [3] 18.8 µM | Potency [6] 9.52 µM | Potency [11] 8.49 µM | Potency [15] 10.7 µM

FC(F)(F)c1cccc(C2=CCN(CCc3ccc4ccccc4c3)CC2)c1
inactive: Potency [1] | outcome [19] | Potency [3] | activity change, positive = activation [4] -0.643% [at 42.5 µM] | Potency [5] | Potency [6] | Potency [7] | Potency [17] | Potency [8] | Potency [9] | Potency [10] | max response [11] 2.33% | Potency [12] | Potency [13] | Potency [14] | Potency [15] | Potency [16]

CSCCCN=C=S
inactive: Potency [1] | Potency [2] | Potency [3] | activity change, positive = activation [4] -13.5% | Potency [5] | Potency [17] | Potency [10] | Potency [12] | Potency [13] | Potency [16]

CC(C)N1C(=O)N(c2ccccc2)CSC1=NC(C)(C)C
inactive: Potency [1] | activity change, positive = activation [4] -49.9% | Potency [5] | Potency [7] | Potency [17] | Potency [8] | Potency [10] | Potency [12] | Potency [20] | Potency [13] | Potency [14] | Potency [15] | Potency [16]
active: Potency [3] 34.4 µM | Potency [6] 21.9 µM | Potency [9] 19.5 µM | Potency [11] 21.9 µM

CC1(C)CN=C(NN=C(/C=C/c2ccc(C(F)(F)F)cc2)/C=C/c2ccc(C(F)(F)F)cc2)NC1
active: Potency [18] 21.9 µM | Potency [3] 13.7 µM | Potency [5] 17.4 µM | Potency [8] 49 µM | Potency [9] 49 µM | Potency [10] 24.5 µM | Potency [11] 38.9 µM | Potency [20] 24.5 µM | Potency [13] 17.4 µM | Potency [15] 15.5 µM
inactive: activity change, positive = activation [4] -76.2% | Potency [7] | Potency [16]

CCC(C)c1cc([N+](=O)[O-])cc([N+](=O)[O-])c1OC(=O)C=C(C)C (stereo not given)
active: Potency [5] 49 µM | Potency [6] 21.9 µM | Potency [17] 49 µM | Potency [9] 49 µM | Potency [11] 21.9 µM | Potency [13] 49 µM
inactive: Potency [18] | Potency [7] | Potency [8] | Potency [12] | Potency [20] | Potency [16]

Oc1ccc(C(c2ccc(O)cc2)(C(F)(F)F)C(F)(F)F)cc1
inactive: Potency [18] | activity change, positive = activation [4] -65.7% and -36.3% | Potency [5] | Potency [17] | Potency [10] | Potency [13]
active: Potency [3] 54.2 µM and 61.1 µM | Potency [6] 43.4 µM | Potency [11] 38.7 µM | Potency [15] 54.7 µM and 54.9 µM
43.4 µM (active) and inactive: Potency [8]

[Cl][Sn]([c]1ccccc1)([c]1ccccc1)[c]1ccccc1
inactive: activity change, positive = activation [4] -65.5% [at 19 µM] | cytotoxicity [7] -13.5% [at 15.8 µM] | activity change, negative = cytotoxicity [16] 1.26% [at 15.8 µM]
active: Potency [1] 0.677 µM | Potency [2] 1.52 µM | Potency [3] 0.58 µM | Potency [5] 2.61 µM | Potency [6] 0.262 µM | Potency [17] 2.61 µM | Potency [8] 1.65 µM | Potency [9] 0.293 µM | Potency [10] 7.37 µM | Potency [11] 0.233 µM | Potency [12] 1.85 µM | Potency [20] 3.29 µM | Potency [13] 2.61 µM | Potency [14] 2.61 µM | Potency [15] 2.61 µM
